This passage reports Percent Effect results from ChEMBL document CHEMBL3988442, “University of Dundee, Small-Polar-MMV Screening Library” (2021).

This test has as its target Shiga toxin 2 (Escherichia coli O157:H7) (UniProt P09385+P09386). Description: E. coli 0.157:H7 Shiga Toxin SOP - stx2 screening assay. The format is functional. The arrangement: scale not given: direction of the effect not stated beside the values. As to conditions: 30 µM.
Turning to `CC(C)(C)C(=O)NCCC(=O)NC(C)(C)c1ccc2c(c1)OCCO2`, the Percent Effect was -2.07%. Consider `CN(Cc1cn2c(n1)CN(C(=O)CC1CC1)CC2)Cc1ccco1`, for which the Percent Effect was -5.93%. The same measure for `CCNC(=O)CN1CCCN(C(=O)C2CCCc3[nH]ncc32)CC1` (stereo not given): -2%; for `Cc1noc(C)c1C(=O)N1CC[C@H]2C[C@@H](c3ccncn3)O[C@@H]2C1`: 3.86%; for `Cc1ccc(CN2CCCn3nnc(COCC4CC4)c3C2)s1`: 0.0593%. The same measure for `Cn1cc(NC(=O)N2CCC(CN3CCCC3)CC2)ccc1=O`: -22.6%. For the molecule `Cc1ccsc1CN(Cc1ccccn1)CC(C)C`, the Percent Effect is -3.58%. As to `CC1CN(C(=O)c2ccn(-c3cccc(Cl)c3)n2)CCO1` (stereo not given), the Percent Effect is -15%. The same measure for `CCC(NC(=O)C1CCN(S(C)(=O)=O)CC1)c1ccc(OC)c(C)c1` (stereo not given): -11.6%; for `CC(NC(=O)N1CCC(n2cncn2)CC1)c1ccc(F)cc1F` (stereo not given): 7.64%. The same measure for `COc1ccnc(N2CCN(C(=O)c3csc(C4CC4)n3)CC2)n1`: -2.7%. Consider `Cc1csc(N2CCN(Cc3cnc(C)s3)CC2C)n1` (stereo not given), for which the Percent Effect turned out to be 13.7%. The same measure for `CCN1CCO[C@]2(CCC[C@H]2COCc2csc(C)n2)C1`: 7.16%; for `O=C(Cc1ccc2c(c1)CCC2)NCCNc1ncccn1`: 7.96%; for `CN(Cc1ccc(F)cc1)C(=O)CN1CCCC(Cn2cncn2)C1` (stereo not given): 5.36%. The same measure for `Cc1ncc(CNC(=O)c2nn(C)c3c2CS(=O)(=O)CC3)s1`: -24.6%; for `CCn1cc(CN(C)S(=O)(=O)c2ccc(Cl)cc2)cn1`: -34%.

Regarding `CN(C)c1ncnc2c1CCN(CC1CCCC1)CC2`, the Percent Effect was -5.38%.

Consider `CCOc1ccc(CC(CNC(=O)c2ccoc2)C(N)=O)cc1` (stereo not given), for which the Percent Effect was -12.5%.

In the case of `CN(C)C[C@H]1OC[C@@H]2CCN(S(=O)(=O)c3cccs3)C[C@@H]21`, the Percent Effect was -8.75%. The same measure for `CC1CCN(Cc2cnc(S(=O)(=O)CC3CC3)n2CC2CCCO2)CC1` (stereo not given): -24.8%. `CN(Cc1cccc(F)c1)C1CCN(CCc2ccccn2)CC1`: the Percent Effect is -8.85%. The same measure for `CN(C)C(=O)N1C[C@@H]2COC[C@]2(CNS(C)(=O)=O)C1`: -0.0161%; for `COC(=O)N1CCCC(C(=O)NCc2cc3cccc(OC)c3o2)C1` (stereo not given): 14.7%.

With `Cc1nc(CN2CCCC(CCc3ccc(F)cc3F)C2)c[nH]1` (stereo not given), the Percent Effect is -3.15%. Take `Cc1ncsc1C(=O)NC1CCN(CC(=O)N(C)C(C)(C)C#N)CC1`: the Percent Effect amounted to 25.4%.

Regarding `CC(C)c1cc(NC(=O)CN2CCNC(=O)C2)on1`, the Percent Effect was -3.5%.

In the case of `Cc1ccc(CN2C[C@@H]3COC[C@H](C(=O)N4CCCCO4)[C@@H]3C2)o1`, the Percent Effect was -5.34%. The same measure for `Cc1ccc(N2CCC3(CCCN(C(=O)c4cccnc4)C3)C2)nn1` (stereo not given): -11%. Consider `Cc1nn(C(C)C)c(C)c1NC(=O)c1ccncc1`, for which the Percent Effect is -15.8%. `Cc1noc(C)c1CN(C)C(=O)c1ccc(NC2CC2)nc1`: the Percent Effect is 26.3%.

As for `CN1CCCCC1c1ncc2c(n1)CCN(Cc1ccccc1Cl)C2` (stereo not given), the Percent Effect was -22.5%. The same measure for `COc1cccc(COCC(=O)N2CCCC(c3nncn3C)C2)c1` (stereo not given): 8.24%; for `CCc1nc(CC(=O)NCC(Cc2ccc(F)cc2)C(N)=O)cs1` (stereo not given): 3.77%; for `Cc1noc(C)c1CN1CCN(CC2CC2)c2ncccc2C1`: 0.649%.

Regarding `CN(Cc1cnn(C)c1)C(=O)NC1CCN(Cc2ccccn2)CC1`, the Percent Effect is -5.06%. In the case of `COc1ncccc1C(=O)N1CCN(C(=O)Cc2ccccn2)CC1`, the Percent Effect is -53.3%. Regarding `Cc1nc(COc2ccc(CNCC3CN(C)CCO3)cc2)cs1` (stereo not given), the Percent Effect is -13.8%.

Take `N#CCCN(C(=O)CN1CCCC1c1ccsc1)c1ccccc1F` (stereo not given): the Percent Effect is 4.76%.

In the case of `Cc1nn(CC(C)C)c(N(C)C)c1CNCc1cccc2c1OCO2`, the Percent Effect was determined as 20.6%.
